# Like-named read-outs stand apart in the source and are kept apart here.
# Key:
# CDKL5 = details: read-out: apparent Kd, n = 1
# CLK4 = details: read-out: apparent Kd, n = 1
# [1] = compound concentrations:100 nM and 1000 nM (sheet 'Lestaurtinib' of Supplementary Table 1),run:Lestaurtinib_02577_R1,Plate:MR016
# [2] = compound concentrations:100 nM and 1000 nM (sheet 'Lestaurtinib' of Supplementary Table 1),run:Lestaurtinib_02577_R2,Plate:MR016
# [3] = compound concentrations:100 nM and 1000 nM (sheet 'Lestaurtinib' of Supplementary Table 1),run:Lestaurtinib_02584_R1,Plate:MR017
# [4] = compound concentrations:100 nM and 1000 nM (sheet 'Lestaurtinib' of Supplementary Table 1),run:Lestaurtinib_02584_R2,Plate:MR017
# [5] = compound concentrations:100 nM and 1000 nM (sheet 'Lestaurtinib' of Supplementary Table 1),run:Lestaurtinib_02584_R3,Plate:MR017
# [6] = compound concentrations:100 nM and 1000 nM (sheet 'Lestaurtinib' of Supplementary Table 1),run:Lestaurtinib_02606_R1,Plate:MR019
# [7] = compound concentrations:100 nM and 1000 nM (sheet 'Lestaurtinib' of Supplementary Table 1),run:Lestaurtinib_02624_R2,Plate:MR020
# [8] = compound concentrations:100 nM and 1000 nM (sheet 'Lestaurtinib' of Supplementary Table 1),run:Lestaurtinib_02766_R3,Plate:MR027
substance,measurement,setting,value
Lestaurtinib,potency estimated from few doses,CDKL5; [1],82.6 nM
same,potency estimated from few doses,CDKL5; [2],144 nM
same,potency estimated from few doses,CDKL5; [3],86.8 nM
same,potency estimated from few doses,CDKL5; [4],37.3 nM
same,potency estimated from few doses,CDKL5; [5],565 nM
same,potency estimated from few doses,"CDKL5; compound concentrations:100 nM and 1000 nM (sheet 'Lestaurtinib' of Supplementary Table 1),run:Lestaurtinib_02601_R1,Plate:MR018",966 nM
same,potency estimated from few doses,"CDKL5; compound concentrations:100 nM and 1000 nM (sheet 'Lestaurtinib' of Supplementary Table 1),run:Lestaurtinib_02601_R2,Plate:MR018",921 nM
same,potency estimated from few doses,"CDKL5; compound concentrations:100 nM and 1000 nM (sheet 'Lestaurtinib' of Supplementary Table 1),run:Lestaurtinib_02601_R3,Plate:MR018",143 nM
same,potency estimated from few doses,CDKL5; [6],58.1 nM
same,potency estimated from few doses,"CDKL5; compound concentrations:100 nM and 1000 nM (sheet 'Lestaurtinib' of Supplementary Table 1),run:Lestaurtinib_02606_R2,Plate:MR019",98.3 nM
same,potency estimated from few doses,"CDKL5; compound concentrations:100 nM and 1000 nM (sheet 'Lestaurtinib' of Supplementary Table 1),run:Lestaurtinib_02624_R1,Plate:MR020",75 nM
same,potency estimated from few doses,CDKL5; [7],137 nM
same,potency estimated from few doses,"CDKL5; compound concentrations:100 nM and 1000 nM (sheet 'Lestaurtinib' of Supplementary Table 1),run:Lestaurtinib_02741_R2,Plate:MR023",695 nM
same,potency estimated from few doses,"CDKL5; compound concentrations:100 nM and 1000 nM (sheet 'Lestaurtinib' of Supplementary Table 1),run:Lestaurtinib_02748_R3,Plate:MR024",149 nM
same,potency estimated from few doses,"CDKL5; compound concentrations:100 nM and 1000 nM (sheet 'Lestaurtinib' of Supplementary Table 1),run:Lestaurtinib_02752_R1,Plate:MR025",225 nM
same,potency estimated from few doses,"CDKL5; compound concentrations:100 nM and 1000 nM (sheet 'Lestaurtinib' of Supplementary Table 1),run:Lestaurtinib_02752_R3,Plate:MR025",226 nM
same,potency estimated from few doses,"CDKL5; compound concentrations:100 nM and 1000 nM (sheet 'Lestaurtinib' of Supplementary Table 1),run:Lestaurtinib_02765_R2,Plate:MR026",212 nM
same,potency estimated from few doses,CDKL5; [8],28.6 nM
same,potency estimated from few doses,"CDKL5; compound concentrations:100 nM and 1000 nM (sheet 'Lestaurtinib' of Supplementary Table 1),run:Lestaurtinib_02795_R2,Plate:MR022",1690 nM
same,potency estimated from few doses,"CDKL5; compound concentrations:100 nM and 1000 nM (sheet 'Lestaurtinib' of Supplementary Table 1),run:Lestaurtinib_02795_R3,Plate:MR022",55.9 nM
same,potency estimated from few doses,"CDKL5; compound concentrations:100 nM and 1000 nM (sheet 'Lestaurtinib' of Supplementary Table 1),run:Lestaurtinib_02802_R2,Plate:MR029",130 nM
same,potency estimated from few doses,"CDKL5; compound concentrations:100 nM and 1000 nM (sheet 'Lestaurtinib' of Supplementary Table 1),run:Lestaurtinib_02896_R1,Plate:MR030",336 nM
same,potency estimated from few doses,"CDKL5; compound concentrations:100 nM and 1000 nM (sheet 'Lestaurtinib' of Supplementary Table 1),run:Lestaurtinib_02896_R2,Plate:MR030",99.8 nM
same,potency estimated from few doses,"CDKL5; compound concentrations:100 nM and 1000 nM (sheet 'Lestaurtinib' of Supplementary Table 1),run:Lestaurtinib_02896_R3,Plate:MR030",1300 nM
same,potency estimated from few doses,"CDKL5; compound concentrations:100 nM and 1000 nM (sheet 'Lestaurtinib' of Supplementary Table 1),run:Lestaurtinib_03172_R1,Plate:MR031",298 nM
same,potency estimated from few doses,"CDKL5; compound concentrations:100 nM and 1000 nM (sheet 'Lestaurtinib' of Supplementary Table 1),run:Lestaurtinib_03172_R3,Plate:MR031",99.7 nM
same,potency estimated from few doses,"CDKL5; compound concentrations:100 nM and 1000 nM (sheet 'Lestaurtinib' of Supplementary Table 1),run:Lestaurtinib_03260_R2,Plate:MR033",460 nM
same,potency estimated from few doses,"CDKL5; compound concentrations:100 nM and 1000 nM (sheet 'Lestaurtinib' of Supplementary Table 1),run:Lestaurtinib_03260_R3,Plate:MR033",730 nM
same,potency estimated from few doses,"CLK4; compound concentrations:100 nM and 1000 nM (sheet 'Lestaurtinib' of Supplementary Table 1),run:Lestaurtinib_02339_R1,Plate:MR001",43.2 nM
same,potency estimated from few doses,"CLK4; compound concentrations:100 nM and 1000 nM (sheet 'Lestaurtinib' of Supplementary Table 1),run:Lestaurtinib_02339_R2,Plate:MR001",51.8 nM
same,potency estimated from few doses,"CLK4; compound concentrations:100 nM and 1000 nM (sheet 'Lestaurtinib' of Supplementary Table 1),run:Lestaurtinib_02339_R3,Plate:MR001",29.6 nM
same,potency estimated from few doses,"CLK4; compound concentrations:100 nM and 1000 nM (sheet 'Lestaurtinib' of Supplementary Table 1),run:Lestaurtinib_02364_R2,Plate:MR002",35.4 nM
same,potency estimated from few doses,"CLK4; compound concentrations:100 nM and 1000 nM (sheet 'Lestaurtinib' of Supplementary Table 1),run:Lestaurtinib_02367_R2,Plate:MR003",78.8 nM
same,potency estimated from few doses,"CLK4; compound concentrations:100 nM and 1000 nM (sheet 'Lestaurtinib' of Supplementary Table 1),run:Lestaurtinib_02367_R3,Plate:MR003",56.1 nM
same,potency estimated from few doses,"CLK4; compound concentrations:100 nM and 1000 nM (sheet 'Lestaurtinib' of Supplementary Table 1),run:Lestaurtinib_02381_R1,Plate:MR004",62.4 nM
same,potency estimated from few doses,"CLK4; compound concentrations:100 nM and 1000 nM (sheet 'Lestaurtinib' of Supplementary Table 1),run:Lestaurtinib_02381_R2,Plate:MR004",34.7 nM
same,potency estimated from few doses,"CLK4; compound concentrations:100 nM and 1000 nM (sheet 'Lestaurtinib' of Supplementary Table 1),run:Lestaurtinib_02381_R3,Plate:MR004",51.1 nM
same,potency estimated from few doses,"CLK4; compound concentrations:100 nM and 1000 nM (sheet 'Lestaurtinib' of Supplementary Table 1),run:Lestaurtinib_02407_R2,Plate:MR005",17 nM
same,potency estimated from few doses,"CLK4; compound concentrations:100 nM and 1000 nM (sheet 'Lestaurtinib' of Supplementary Table 1),run:Lestaurtinib_02407_R3,Plate:MR005",22.9 nM
same,potency estimated from few doses,"CLK4; compound concentrations:100 nM and 1000 nM (sheet 'Lestaurtinib' of Supplementary Table 1),run:Lestaurtinib_02422_R1,Plate:MR006",27.9 nM
same,potency estimated from few doses,"CLK4; compound concentrations:100 nM and 1000 nM (sheet 'Lestaurtinib' of Supplementary Table 1),run:Lestaurtinib_02422_R3,Plate:MR006",48 nM
same,potency estimated from few doses,"CLK4; compound concentrations:100 nM and 1000 nM (sheet 'Lestaurtinib' of Supplementary Table 1),run:Lestaurtinib_02437_R1,Plate:MR007",25 nM
same,potency estimated from few doses,"CLK4; compound concentrations:100 nM and 1000 nM (sheet 'Lestaurtinib' of Supplementary Table 1),run:Lestaurtinib_02437_R2,Plate:MR007",71.7 nM
same,potency estimated from few doses,"CLK4; compound concentrations:100 nM and 1000 nM (sheet 'Lestaurtinib' of Supplementary Table 1),run:Lestaurtinib_02438_R1,Plate:MR008",19.3 nM
same,potency estimated from few doses,"CLK4; compound concentrations:100 nM and 1000 nM (sheet 'Lestaurtinib' of Supplementary Table 1),run:Lestaurtinib_02438_R3,Plate:MR008",141 nM
same,potency estimated from few doses,"CLK4; compound concentrations:100 nM and 1000 nM (sheet 'Lestaurtinib' of Supplementary Table 1),run:Lestaurtinib_02443_R1,Plate:MR009",80.9 nM
same,potency estimated from few doses,"CLK4; compound concentrations:100 nM and 1000 nM (sheet 'Lestaurtinib' of Supplementary Table 1),run:Lestaurtinib_02443_R2,Plate:MR009",75.8 nM
same,potency estimated from few doses,"CLK4; compound concentrations:100 nM and 1000 nM (sheet 'Lestaurtinib' of Supplementary Table 1),run:Lestaurtinib_02473_R1,Plate:MR010",58 nM
same,potency estimated from few doses,"CLK4; compound concentrations:100 nM and 1000 nM (sheet 'Lestaurtinib' of Supplementary Table 1),run:Lestaurtinib_02473_R2,Plate:MR010",35.2 nM
same,potency estimated from few doses,"CLK4; compound concentrations:100 nM and 1000 nM (sheet 'Lestaurtinib' of Supplementary Table 1),run:Lestaurtinib_02482_R2,Plate:MR011",86.4 nM
same,potency estimated from few doses,"CLK4; compound concentrations:100 nM and 1000 nM (sheet 'Lestaurtinib' of Supplementary Table 1),run:Lestaurtinib_02487_R2,Plate:MR012",73.6 nM
same,potency estimated from few doses,"CLK4; compound concentrations:100 nM and 1000 nM (sheet 'Lestaurtinib' of Supplementary Table 1),run:Lestaurtinib_02496_R2,Plate:MR013",98.1 nM
same,potency estimated from few doses,"CLK4; compound concentrations:100 nM and 1000 nM (sheet 'Lestaurtinib' of Supplementary Table 1),run:Lestaurtinib_02496_R3,Plate:MR013",54.4 nM
same,potency estimated from few doses,"CLK4; compound concentrations:100 nM and 1000 nM (sheet 'Lestaurtinib' of Supplementary Table 1),run:Lestaurtinib_02566_R1,Plate:MR014",47.9 nM
same,potency estimated from few doses,"CLK4; compound concentrations:100 nM and 1000 nM (sheet 'Lestaurtinib' of Supplementary Table 1),run:Lestaurtinib_02572_R1,Plate:MR015",74.6 nM
same,potency estimated from few doses,"CLK4; compound concentrations:100 nM and 1000 nM (sheet 'Lestaurtinib' of Supplementary Table 1),run:Lestaurtinib_02572_R2,Plate:MR015",41.6 nM
same,potency estimated from few doses,"CLK4; compound concentrations:100 nM and 1000 nM (sheet 'Lestaurtinib' of Supplementary Table 1),run:Lestaurtinib_02572_R3,Plate:MR015",53.8 nM
same,potency estimated from few doses,CLK4; [1],877 nM
same,potency estimated from few doses,CLK4; [2],830 nM
same,potency estimated from few doses,CLK4; [3],65.8 nM
same,potency estimated from few doses,CLK4; [4],67.9 nM
same,potency estimated from few doses,CLK4; [5],44.4 nM
same,potency estimated from few doses,CLK4; [6],78.2 nM
same,potency estimated from few doses,"CLK4; compound concentrations:100 nM and 1000 nM (sheet 'Lestaurtinib' of Supplementary Table 1),run:Lestaurtinib_02606_R3,Plate:MR019",45.4 nM
same,potency estimated from few doses,CLK4; [7],79.1 nM
same,potency estimated from few doses,"CLK4; compound concentrations:100 nM and 1000 nM (sheet 'Lestaurtinib' of Supplementary Table 1),run:Lestaurtinib_02624_R3,Plate:MR020",55.4 nM
same,potency estimated from few doses,"CLK4; compound concentrations:100 nM and 1000 nM (sheet 'Lestaurtinib' of Supplementary Table 1),run:Lestaurtinib_02724_R2,Plate:MR021",62.7 nM
same,potency estimated from few doses,"CLK4; compound concentrations:100 nM and 1000 nM (sheet 'Lestaurtinib' of Supplementary Table 1),run:Lestaurtinib_02724_R3,Plate:MR021",76.1 nM
same,potency estimated from few doses,"CLK4; compound concentrations:100 nM and 1000 nM (sheet 'Lestaurtinib' of Supplementary Table 1),run:Lestaurtinib_02741_R3,Plate:MR023",62 nM
same,potency estimated from few doses,"CLK4; compound concentrations:100 nM and 1000 nM (sheet 'Lestaurtinib' of Supplementary Table 1),run:Lestaurtinib_02748_R2,Plate:MR024",132 nM
same,potency estimated from few doses,CLK4; [8],69.4 nM
same,potency estimated from few doses,"CLK4; compound concentrations:100 nM and 1000 nM (sheet 'Lestaurtinib' of Supplementary Table 1),run:Lestaurtinib_02768_R2,Plate:MR028",1150 nM

# From publication PMC11062922 (Nature Chemical Biology, 2023)
